Bioassay records from PubChem BioAssay.
FH mod – Identification of activators of human fumarate hydratase by quantitative high-throughput screening | Fumarate hydratase, mitochondrial (Homo sapiens), P07954 | FH coupled MDH/diaphorase resazurin fluorescence, 15 min | Potency, µM (series often up to 79.9 µM), hits mostly inhibitors | 54,000 tested, 0.22% active; note: the screen sought activators but most active calls are inhibition curves; nearly all actives have a fitted effect of over 45% in size
p53null 39C tox – kills p53 null cells at the nonpermissive temperature. 55,000 tested, 0.97% active. H1299 p53-null (neo) cells, 39C, ATPlite viability, 24 h. AID 904. Potency, µM (top dose mostly 46.1 µM), actives largely listed as cytotoxic; note: nearly all actives have a fitted effect of over 50% in size
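Concentration-response (up to 46 uM) was run for 24 h at the nonpermissive 39C on H1299-p53A138V or H1299-neo cells. ATP content was measured with ATPlite luminescence. AC50 values were Hill-modeled after normalizing between DMSO and 100 uM tamoxifen killing.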
GPR32 ag – agonists of human resolvin D1 receptor DRV1 (GPR32); CHO-K1 GPR32 beta-arrestin PathHunter luminescence, 90 min; zero percent set by DMSO-only wells; activation, % at 76.9 µM; 48,000 tested, 2.5% active; AID 1346428;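 active = activation of at least 60% and not above a set upper limit, about 1 call in 100 departs from these limits; inconclusive = activation of 40% to 60%, or above that upper limit; inactive = activation under 40%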
Target sequence (O75388 whole entry, looked up): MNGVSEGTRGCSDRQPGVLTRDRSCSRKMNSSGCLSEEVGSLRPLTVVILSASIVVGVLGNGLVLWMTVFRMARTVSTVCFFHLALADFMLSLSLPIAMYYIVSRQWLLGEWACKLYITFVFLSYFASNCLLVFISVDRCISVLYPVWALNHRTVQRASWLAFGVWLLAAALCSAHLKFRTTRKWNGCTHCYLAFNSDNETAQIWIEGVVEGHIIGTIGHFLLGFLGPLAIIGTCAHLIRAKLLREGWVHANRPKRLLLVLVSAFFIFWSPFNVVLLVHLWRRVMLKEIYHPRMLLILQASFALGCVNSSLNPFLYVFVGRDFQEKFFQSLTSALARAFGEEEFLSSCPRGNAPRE
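PathHunter enzyme-fragment complementation, CHO-K1 GPR32 stable line; 2,500 cells/well, overnight attach; cpd 90 min 37 °C 5% CO2; detection reagent 1 h RT; chemiluminescence. DMSO = EC0.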
p53null 32C kill – p53 null cell cytotoxicity, permissive temperature; H1299-neo p53 null cells, ATP luminescence, 24 h, 32C; Potency, µM (series often up to 46.1 µM), actives largely listed as cytotoxic; 55,000 tested, 0.62% active; note: nearly all actives have a fitted effect of over 55% in size
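H1299-neo (p53 null) cells, 600/well, treated 24 h at 32C with compound up to 46 uM; ATPlite luminescence viability, normalized to DMSO and 100 uM tamoxifen; AC50 by Hill fit.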
NTMT1 inhibitor – NTMT1 methyltransferase inhibition | Q9BV86 | NTMT1 MTase-Glo SAH luminescence, purified enzyme | Potency, µM (titrated, usually from 114 µM), actives largely listed as inhibitors | 59,000 tested, 2.5% active | AID 1645870; note: nearly all actives have a fitted effect of over 65% in size
Target sequence (Q9BV86 whole entry, looked up): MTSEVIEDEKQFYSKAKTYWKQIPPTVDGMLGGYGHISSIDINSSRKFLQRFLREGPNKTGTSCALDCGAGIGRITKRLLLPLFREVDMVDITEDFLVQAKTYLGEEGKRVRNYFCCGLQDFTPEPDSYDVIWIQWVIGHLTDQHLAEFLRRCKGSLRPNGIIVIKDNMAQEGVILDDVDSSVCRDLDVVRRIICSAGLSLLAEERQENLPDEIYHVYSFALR
GALC G270D act – enhancers of human galactocerebrosidase G270D mutant activity in cells. 45,000 tested, 0.1% active. AID 1159614. 145M-Twi-hGALC-G270D cells (Twitcher mouse brain line with human GALC G270D), HMU-beta-Gal fluorescence, 48 h. P54803. Potency, µM (series often up to 57.5 µM), usual class: activators; note: nearly all actives have a fitted effect of over 65% in size
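Fluorescence readout: HMU-β-gal cleavage by mutant GALC (0.1 mM final, citrate/phosphate pH 5.2 with 1 mg/mL taurocholate), stopped with carbonate/bicarbonate plus Triton X-100. Cells: murine Twitcher 145M-Twi expressing human G270D GALC; qHTS for activators.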
Large screens that a line does not name were inactive; ! = not active in a repeat; [ ] = dose if it differs, or a comment. Rows were chosen to be rich in hits. Some 3.9% of all compounds tested hit in one or more screens of this group. Unless noted, calls come from the whole dose curve; as a rule, active = well fitted curve in the direction sought with a large enough effect; inconclusive = small, poorly fitted or top-dose-only effect, or another doubt; inactive = no such curve, though single readings can be large; an effect the other way counts as inactive or inconclusive.

CCOc1ccc(NC(=O)N2CCN(Cc3cc(=O)n4nc(-c5ccc(OC)cc5)sc4n3)CC2)cc1	none
COc1ccc([C@@H](O)[C@@H](C)Oc2ccc([C@H]3O[C@H](c4ccc(O[C@H](C)[C@H](O)c5ccc(OC)c(OC)c5)c(OC)c4)[C@H](C)[C@H]3C)cc2OC)cc1OC	none (no result: FH mod, p53null 39C tox, GPR32 ag, p53null 32C kill, GALC G270D act)
CCC(=O)N1CCc2cc(S(=O)(=O)CCC(=O)N3CCN(c4cccc(C)c4)C(C)C3)ccc21 (stereo not drawn)	GPR32 ag 66
N#C/C(=C1/Nc2ccccc2S1)c1ccnc(OCc2ccc(CN3CCOCC3)cc2)n1	none (no result: FH mod, p53null 39C tox, GPR32 ag, p53null 32C kill, GALC G270D act)
Cc1ccc(Nc2nccc(N(C)c3ccc4c(C)n(C)nc4c3)n2)cc1S(N)(=O)=O	GPR32 ag inconclusive, NTMT1 inhibitor 15.8µM! (no result: p53null 39C tox, p53null 32C kill)
CCN(CC)CCNC(=O)c1cc(-c2ccc(Br)s2)nc2ccccc12	p53null 39C tox 25µM, NTMT1 inhibitor inconclusive
O=C(Cc1ccc(Cl)c(Cl)c1)Nc1ccc(S(=O)(=O)Nc2cccc(O)c2)cc1	none (no result: FH mod, p53null 39C tox, GPR32 ag, p53null 32C kill, GALC G270D act)
C=C1C[C@@]23CCC4[C@@](C)(CCC[C@@]4(C)C(=O)OC)C2CC[C@@H]1C3 (stereo partly drawn)	none (no result: p53null 39C tox, GPR32 ag, p53null 32C kill, GALC G270D act)
FC(F)(F)c1ccccc1-c1cc(C(F)(F)F)c2nc(C3=NOC4(CCCCC4)C3)[nH]c2c1	none (no result: p53null 39C tox, GPR32 ag, p53null 32C kill, GALC G270D act)
COc1ccc(-c2cc(C(F)(F)F)nc(SCCC(=O)Nc3ccc(O)cc3)n2)cc1	GPR32 ag 86
O=C(CCNS(=O)(=O)c1ccc2c(c1)CCN2C(=O)C1CC1)N1CCN(c2cccc(C(F)(F)F)c2)CC1	GPR32 ag 74
O=C(COc1ccc2oc3c(c2c1)CCCC3)Nc1ccc(Cl)cc1	GPR32 ag 74.5
CCN(CC)S(=O)(=O)c1ccc2c(c1)c(=O)c(C(=O)NCc1ccccc1Cl)cn2C	p53null 39C tox 5.01µM, p53null 32C kill inconclusive
COc1cc(Nc2nc(-c3ccncc3)nc3ccccc23)ccc1Cl	none (no result: FH mod, p53null 39C tox, GPR32 ag, p53null 32C kill, GALC G270D act)
COc1ccc(-c2ccc3c(N)c(C(=O)Nc4cc(F)ccc4C)sc3n2)cc1	GALC G270D act 16µM
CN(CCO)C1CCN(c2ccc(Nc3ncc4c5ccnc(F)c5n(C5CCCC5)c4n3)nc2)CC1	NTMT1 inhibitor inconclusive (no result: p53null 39C tox, GPR32 ag, p53null 32C kill, GALC G270D act)
Cc1ccc(S(=O)(=O)CCC(=O)N2CCN(c3nc4c(C)c(C)ccc4s3)CC2)cc1	none
CCCCn1c(-c2ccc(C)cc2)c(C)n2c3c(=O)n(C)c(=O)n(C)c3nc12	GPR32 ag 85, NTMT1 inhibitor inconclusive
COc1ccc(OC)c(-c2cc(C(=O)Nc3cnn(Cc4ccc(Cl)cc4Cl)c3)no2)c1	p53null 39C tox 10µM, GPR32 ag 90.6, p53null 32C kill inconclusive (no result: FH mod, NTMT1 inhibitor, GALC G270D act)
CCCCCCCCCCCCCCCC[n+]1ccccc1	NTMT1 inhibitor 22.4µM (no result: p53null 39C tox, p53null 32C kill)
Cc1ccc(CCNC(=O)c2ccc3c(c2)nc2n3CCCCC2)cc1	p53null 39C tox inconclusive, NTMT1 inhibitor inconclusive
O=C(O)c1cccc(-n2cccc2/C=C2/C(=O)N(Cc3ccc(F)cc3)C(=O)N2Cc2ccc(F)cc2)c1	NTMT1 inhibitor 79.4µM (no result: FH mod, p53null 39C tox, GPR32 ag, p53null 32C kill, GALC G270D act)
Cc1ccc(S(=O)(=O)Nc2cc(C(=O)Nc3nc(-c4ccccc4)cs3)ccn2)cc1	none (no result: FH mod, p53null 39C tox, GPR32 ag, p53null 32C kill, GALC G270D act)
CCN(CC)S(=O)(=O)c1ccc2c(c1)c(=O)c(C(=O)N(C)Cc1ccccc1)cn2C	GALC G270D act 25.1µM
Cc1ccc(-n2ncc3c(NCCCN4CCOCC4)ncnc32)cc1C	NTMT1 inhibitor 50.1µM
Cc1cnc(NC(=O)CSc2ncn(-c3ccccc3)n2)s1	none (no result: FH mod, GPR32 ag, NTMT1 inhibitor, GALC G270D act)
O=C(COc1ccc2oc3c(c2c1)CCCC3)Nc1ccc(Br)cc1	none
Cc1cccc(NC(=O)C(=O)NCCc2csc(-c3ccc(F)cc3)n2)c1C	none
O=C(COc1ccc(Cl)cc1)NCCc1csc(-c2cccc(F)c2)n1	GPR32 ag 76.7
Cc1cccc(CCNC(=O)c2ccc3c(c2)nc2n3CCOC2)c1	p53null 39C tox inconclusive, p53null 32C kill inconclusive
CCC1Oc2ccc(C)cc2N(CC(=O)NCc2ccc(OC)cc2)C1=O (stereo not drawn)	GPR32 ag 64
